Screening results from PubChem BioAssay.
Y pestis TopoI: Y. pestis Topo-I inhibition via cleavage products; 360,000 compounds, 0.064% hits; activity, % at 10 µM; Y. pestis Topo-I cleavage product accumulation, plate reader; in the data active means activity above about 50%, passing the limit was not always enough
Mtb FBA inh: Mtb fructose-bisphosphate aldolase inhibition; P9WQA3; inhibition, % at 1 µM; purified M. tuberculosis FBA, fluorescence read-out; 360,000 compounds, 2.3% hits;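 further: 0% = vehicle and 100% = reference inhibitor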
PrPC TRFRET: cell surface PrPC inhibition, primary TR-FRET screen | P04156 | TR-FRET read-out | inhibition, % at 13.8 µM | 370,000 compounds, 0.43% hits | AID 720596; in the data active means inhibition above about 24%; further: 0% = median of the test wells and 100% = reference compound wells
TcdB inh: TcdB glycohydrolase inhibition | P18177 | TcdB glycohydrolase enzymatic assay, plate reader | inhibition, % at 9.99 µM | 350,000 compounds, 0.24% hits; in the data active means inhibition above about 10%
Target sequence (P18177 whole entry, looked up): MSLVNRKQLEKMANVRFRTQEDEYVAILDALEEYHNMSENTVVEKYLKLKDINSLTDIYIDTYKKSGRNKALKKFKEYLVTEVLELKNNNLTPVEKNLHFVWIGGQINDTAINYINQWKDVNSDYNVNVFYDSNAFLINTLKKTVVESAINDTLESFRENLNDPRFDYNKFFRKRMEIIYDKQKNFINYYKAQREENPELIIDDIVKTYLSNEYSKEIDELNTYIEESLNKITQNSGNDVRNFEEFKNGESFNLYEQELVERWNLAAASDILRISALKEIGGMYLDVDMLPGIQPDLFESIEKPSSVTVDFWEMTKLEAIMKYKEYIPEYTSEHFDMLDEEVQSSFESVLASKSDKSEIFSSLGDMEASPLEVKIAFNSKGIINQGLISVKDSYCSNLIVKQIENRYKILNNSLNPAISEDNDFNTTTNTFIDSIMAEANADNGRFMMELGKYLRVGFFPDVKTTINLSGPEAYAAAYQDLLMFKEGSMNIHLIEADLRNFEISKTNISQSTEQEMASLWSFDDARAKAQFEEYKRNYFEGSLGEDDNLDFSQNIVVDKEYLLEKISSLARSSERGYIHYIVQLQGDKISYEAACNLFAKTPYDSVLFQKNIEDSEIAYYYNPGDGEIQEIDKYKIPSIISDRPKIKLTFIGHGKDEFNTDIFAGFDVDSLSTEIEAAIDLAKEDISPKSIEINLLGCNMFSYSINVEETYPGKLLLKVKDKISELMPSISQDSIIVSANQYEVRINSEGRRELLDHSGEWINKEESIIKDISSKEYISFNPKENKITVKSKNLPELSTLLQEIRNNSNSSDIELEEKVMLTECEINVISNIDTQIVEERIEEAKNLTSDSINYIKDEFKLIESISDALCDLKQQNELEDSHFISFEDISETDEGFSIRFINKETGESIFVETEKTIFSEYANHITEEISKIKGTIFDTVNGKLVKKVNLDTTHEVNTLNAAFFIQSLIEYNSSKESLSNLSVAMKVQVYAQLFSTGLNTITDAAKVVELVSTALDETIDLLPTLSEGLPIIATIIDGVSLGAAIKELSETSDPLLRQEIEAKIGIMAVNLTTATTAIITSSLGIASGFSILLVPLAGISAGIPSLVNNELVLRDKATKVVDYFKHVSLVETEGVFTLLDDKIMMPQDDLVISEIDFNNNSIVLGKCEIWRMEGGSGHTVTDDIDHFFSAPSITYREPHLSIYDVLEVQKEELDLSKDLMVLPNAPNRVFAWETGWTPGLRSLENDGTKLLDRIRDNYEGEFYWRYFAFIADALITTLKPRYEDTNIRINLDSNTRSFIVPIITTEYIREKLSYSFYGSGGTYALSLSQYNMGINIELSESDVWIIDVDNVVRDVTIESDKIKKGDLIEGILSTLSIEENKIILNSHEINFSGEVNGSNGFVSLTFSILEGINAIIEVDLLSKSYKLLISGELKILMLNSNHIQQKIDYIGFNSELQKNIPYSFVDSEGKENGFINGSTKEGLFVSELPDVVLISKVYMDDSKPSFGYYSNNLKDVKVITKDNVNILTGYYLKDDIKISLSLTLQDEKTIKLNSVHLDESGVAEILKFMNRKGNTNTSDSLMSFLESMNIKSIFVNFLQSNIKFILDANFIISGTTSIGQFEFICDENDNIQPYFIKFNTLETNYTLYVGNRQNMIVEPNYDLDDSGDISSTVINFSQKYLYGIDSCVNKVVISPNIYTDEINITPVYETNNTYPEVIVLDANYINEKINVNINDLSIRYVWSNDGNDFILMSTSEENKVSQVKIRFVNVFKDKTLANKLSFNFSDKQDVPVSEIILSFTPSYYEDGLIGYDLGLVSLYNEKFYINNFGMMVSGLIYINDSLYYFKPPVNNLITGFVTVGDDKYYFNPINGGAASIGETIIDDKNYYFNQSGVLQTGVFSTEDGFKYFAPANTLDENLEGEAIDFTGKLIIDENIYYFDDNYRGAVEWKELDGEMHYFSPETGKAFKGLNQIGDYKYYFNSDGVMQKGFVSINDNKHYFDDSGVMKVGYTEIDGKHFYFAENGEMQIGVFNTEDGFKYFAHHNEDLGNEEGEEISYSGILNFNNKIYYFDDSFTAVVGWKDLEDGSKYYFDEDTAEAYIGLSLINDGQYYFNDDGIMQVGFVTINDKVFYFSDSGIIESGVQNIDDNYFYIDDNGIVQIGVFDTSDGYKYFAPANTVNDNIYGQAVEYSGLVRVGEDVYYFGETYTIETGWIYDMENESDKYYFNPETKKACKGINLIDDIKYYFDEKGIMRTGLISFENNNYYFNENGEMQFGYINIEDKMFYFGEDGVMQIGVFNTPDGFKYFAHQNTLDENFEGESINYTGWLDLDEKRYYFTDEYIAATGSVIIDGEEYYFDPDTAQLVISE
GDH-TPI counter-1: GDH-TPI coupled enzyme inhibition counter-screen. inhibition, % at 4.8 µM. GDH-TPI coupled enzyme counterscreen, NADH absorbance. 360,000 compounds, 1.2% hits; in the data active means inhibition above about 30%;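 further: 0% = DMSO wells and 100% = wells lacking the enzyme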
Mtb FBA inh conf: Mtb FBA inhibition, confirmed. shares compounds with Mtb FBA inh. purified M. tuberculosis FBA, fluorescence read-out. inhibition, % at 1 µM. 5,600 compounds, 78% hits. AID 651616;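 further: 0% = vehicle wells and 100% = reference inhibitor wells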
GDH-TPI counter-2: GDH-TPI inhibition counter-screen for FBA inhibitors | shares compounds with Mtb FBA inh | AID 652141 | GDH-TPI coupled enzyme counterscreen, fluorescence | 5,600 compounds, 81% hits | inhibition, % at 1 µM; in the data active means inhibition above about 10%
An asterisk follows results filed as active; nt = no result given; + = active, no number; ! = a repeat was not active. Shown are actives, neighbours in structure and some others; about 3.2% of the full set was active somewhere. Unless noted, no stated cut-off is given here; in the data, active means inhibition above about 27%; inactive means the rest.

SMILES	Y pestis TopoI	Mtb FBA inh	PrPC TRFRET	TcdB inh	GDH-TPI counter-1	Mtb FBA inh conf	GDH-TPI counter-2
COC1C=CC(CNC(=O)c2cc3c(=O)n4cccc(C)c4nc3n2C)(OC)O1 (configuration not stated)	-1	36*	-9	0	23	176*	109*
COC(=O)c1c[nH]c(=O)c2ccccc12	1	3	7	1	4	nt	nt
CN(C)CCNC(=O)c1cccc2[nH]c(-c3ccncc3)nc12	-9	35*	0	1	12	22	20*
COc1cccc(N2CC(O)=C(c3nc4ccccc4c(=O)[nH]3)C2=N)c1	-1	77*	nt	nt	33*	51*	50*
O=C(CNC(=O)c1cccc(Br)c1)N/N=C/c1ccc2c(c1)OCO2	13	33*	0	2	11	141*	106*
COc1cccc(S(=O)(=O)N2CCCCN3[C@H](C2)[C@H](c2ccc(-c4ccccc4)cc2)[C@@H]3CO)c1	nt	nt	nt	-7	nt	nt	nt
N#Cc1nc(-c2cccc3ccccc23)oc1NCCN1CCCCC1	3	70*	0	nt	11	195*	188*
N#Cc1c(N2CCCCC2)nc(N)c2c(N)nc3c(c12)CC(c1ccccc1)O3 (configuration not stated)	-1	30*	-3	1	16	122*	102*
O=C(O)C1CCN(C(=O)COc2ccc3c4c(c(=O)oc3c2)CCC4)CC1	-1	41*	7	nt	16	124*	79*
Cc1ccc(C2NC(=O)c3ccccc3N2)c(C)c1 (configuration not stated)	-1	62*	8	2	6	80*	61*
Cc1cc(N=O)c(C)cc1O	5	-3	-9	5	6	nt	nt
O=C1CC(c2ccco2)CC2=C1C(c1ccccc1)n1nc(C(F)(F)F)nc1N2 (configuration not stated)	-6	28*	19	nt	13	64*	53*
CN1c2ccc(-c3cccc(C#N)c3)cc2[C@@H]2[C@@H](CCN2S(=O)(=O)c2ccc(F)cc2)[C@@H]1CO	nt	nt	nt	-1	nt	nt	nt
Nc1c(Cl)cc(Cl)cc1C(=O)OCC(=O)N1CCCC1	3	95*	4	nt	0	137*	107*
COc1ccc(-c2nc3c4ccccc4ccn3c2CN2CCOCC2)cc1OC	9	37*	1	4	13	74*	51*
COc1ccc(C)cc1NC(=O)CSCc1ccccc1C	27	-1	1	2	0	nt	nt
CCC(=O)NCCn1c(C)cc2ccccc21	15	2	nt	nt	0	nt	nt
Cc1ccccc1NC(=O)c1cnc2ccccn2c1=O	-6	0	-2	nt	10	nt	nt
Cc1cccc(NC(=O)c2cc3c(s2)-c2c(C)cccc2OC3)n1	16	14	2	0	22	nt	nt
COc1ccc(-c2ccc3c(c2)O[C@H](CN(C)Cc2ccccc2C(=O)O)[C@@H](C)CN([C@H](C)CO)S3(=O)=O)cc1	nt	nt	nt	2	nt	nt	nt
Cc1cc(C)c(-c2cc(C(F)(F)F)no2)c(=O)[nH]1	8	30*	0	0	22	+	147*
COc1cc2c(cc1OC)C(c1cc3ccc(C)cc3[nH]c1=O)N(C(=O)c1ccco1)CC2 (configuration not stated)	25	-1	10	1	4	nt	nt
Cc1cc(O)c(C=Nc2ccc(N3CCOCC3)cc2)c(C)c1Cl	-10	-2	-16	0	14	nt	nt
Cc1noc(C)c1S(=O)(=O)Nc1cccc2c1O[C@H](CN(C)CC1CCCCC1)[C@H](C)CN([C@H](C)CO)C2=O	nt	nt	nt	0	nt	nt	nt
CCc1nc2c(OCCC3CCCCC3)cccn2c1N(C)C(=O)CC(C)C	24	5	5	1	18	nt	nt
SMILES	Y pestis TopoI	Mtb FBA inh	PrPC TRFRET	TcdB inh	GDH-TPI counter-1	Mtb FBA inh conf	GDH-TPI counter-2
O=C1CCCN1CCCNc1nc2c(S(=O)(=O)c3ccccc3)nnn2c2ccc(Cl)cc12	3	41*	9	1	-1	1	-2
Cc1ccccc1NC(=O)NNC(=O)c1ccc2ccccc2c1O	0	31*	2	-1	13	55*	36*
COc1ccc(C#Cc2cccc(-c3nc(C(=O)N[C@@H]4CCN(Cc5ccccc5)C4)cc4c3[C@@H](CCO)N(S(=O)C(C)(C)C)C4)c2)cc1OC (some centres not stated)	nt	nt	nt	1	nt	nt	nt
NCC[C@H]1CC[C@@H](NC(=O)Nc2ccc(F)cc2)[C@H](CO)O1	nt	nt	nt	-1	nt	nt	nt
CC1=CN2CC(O)CN=C2C=C1 (configuration not stated)	-4	38*	5	nt	5	128*	97*
COc1ccc2nc(CC(C)(C)CC(=O)O)c[n+]([O-])c2c1	-1	64*	-17	nt	9	+	+
O=C(CSc1ncccc1C(=O)O)Nc1ccc2c(c1)OCCO2	3	-1	8	0	1	nt	nt
COc1ccc(-c2nn(C)c3sc(C(=O)NCCN(C)C)cc23)cc1OC	-10	-1	-4	4	12	nt	nt
CC(C)(C)c1ccc(C(=O)NC(=S)Nc2nc3c(s2)CCCC3)cc1	-3	6	0	0	8	nt	nt
CN1C(=O)c2cc(NC(=O)Cc3cccs3)ccc2OC[C@@H]2O[C@H](CC(=O)NCC3CC3)CC[C@H]21	nt	nt	nt	-1	nt	nt	nt
C[C@@H]1CN([C@@H](C)CO)C(=O)Cc2cc(NC(=O)Cc3ccccc3)ccc2O[C@@H]1CN(C)C(=O)NC1CCCCC1	nt	nt	nt	0	nt	nt	nt
C[C@@H]1CN([C@H](C)CO)C(=O)c2cccc(NC(=O)Nc3ccc(F)cc3)c2O[C@@H]1CN(C)S(C)(=O)=O	nt	nt	nt	1	nt	nt	nt
Fc1ccc(/C=C\c2nccc3c2[nH]c2ccccc23)cc1	-17	74*	4	12*	2	19	20*
Cc1c(Nc2c3ccccc3nc3ccccc23)c(=O)n(-c2ccccc2)n1C	0	109*	-12	4	6	-2	-1
O=C(N/N=C/c1cc(Cl)ccc1O)c1ccc(Br)cc1	0	27*	2	nt	12	78*	57*
Cc1ccc(C2C=C(c3ccccc3)Nc3ncnn32)cc1 (configuration not stated)	15	30*	-4	1	0	38*	26*
CN(CC(=O)Nc1cccc(F)c1)C(=O)c1cc(-c2ccco2)nc2ccccc12	1	75*	-8	0	11	+	170*
CCc1cc(=O)oc2c(C)c(OCC(=O)NC3CC(C)(C)NC(C)(C)C3)ccc12	-5	37*	nt	nt	18	139*	124*
Cc1ccc2[nH]c3c(c2c1)CCC3=O	2	65*	11	nt	2	+	162*
CCC(=O)Nc1ccc2c(c1)C(=O)N(C)C[C@H](OC)[C@@H](C)CN(C(=O)NC(C)C)[C@@H](C)CO2	nt	nt	nt	0	nt	nt	nt
